Measured values reported in the supplement of paper PMC11732987, “Enantioselective OTUD7B fragment discovery through chemoproteomics screening and high-throughput optimisation” (Communications Chemistry, 2025).

Columns and labels:
Test in all cases: log2 ratio of Biotin-Ahx-Ub-VS probe labelling (fragment/DMSO); higher = less target engagement (more negative = stronger competition), active = hit call of the paper (q ≤ 0.05, log2 ratio ≤ -1)
Conditions in all cases: compound concentration: 200 uM; treatment time: 3 h
USP42 = biological target: T1, USP42 (UniProt Q9H9J4)
T1 sequence (whole entry): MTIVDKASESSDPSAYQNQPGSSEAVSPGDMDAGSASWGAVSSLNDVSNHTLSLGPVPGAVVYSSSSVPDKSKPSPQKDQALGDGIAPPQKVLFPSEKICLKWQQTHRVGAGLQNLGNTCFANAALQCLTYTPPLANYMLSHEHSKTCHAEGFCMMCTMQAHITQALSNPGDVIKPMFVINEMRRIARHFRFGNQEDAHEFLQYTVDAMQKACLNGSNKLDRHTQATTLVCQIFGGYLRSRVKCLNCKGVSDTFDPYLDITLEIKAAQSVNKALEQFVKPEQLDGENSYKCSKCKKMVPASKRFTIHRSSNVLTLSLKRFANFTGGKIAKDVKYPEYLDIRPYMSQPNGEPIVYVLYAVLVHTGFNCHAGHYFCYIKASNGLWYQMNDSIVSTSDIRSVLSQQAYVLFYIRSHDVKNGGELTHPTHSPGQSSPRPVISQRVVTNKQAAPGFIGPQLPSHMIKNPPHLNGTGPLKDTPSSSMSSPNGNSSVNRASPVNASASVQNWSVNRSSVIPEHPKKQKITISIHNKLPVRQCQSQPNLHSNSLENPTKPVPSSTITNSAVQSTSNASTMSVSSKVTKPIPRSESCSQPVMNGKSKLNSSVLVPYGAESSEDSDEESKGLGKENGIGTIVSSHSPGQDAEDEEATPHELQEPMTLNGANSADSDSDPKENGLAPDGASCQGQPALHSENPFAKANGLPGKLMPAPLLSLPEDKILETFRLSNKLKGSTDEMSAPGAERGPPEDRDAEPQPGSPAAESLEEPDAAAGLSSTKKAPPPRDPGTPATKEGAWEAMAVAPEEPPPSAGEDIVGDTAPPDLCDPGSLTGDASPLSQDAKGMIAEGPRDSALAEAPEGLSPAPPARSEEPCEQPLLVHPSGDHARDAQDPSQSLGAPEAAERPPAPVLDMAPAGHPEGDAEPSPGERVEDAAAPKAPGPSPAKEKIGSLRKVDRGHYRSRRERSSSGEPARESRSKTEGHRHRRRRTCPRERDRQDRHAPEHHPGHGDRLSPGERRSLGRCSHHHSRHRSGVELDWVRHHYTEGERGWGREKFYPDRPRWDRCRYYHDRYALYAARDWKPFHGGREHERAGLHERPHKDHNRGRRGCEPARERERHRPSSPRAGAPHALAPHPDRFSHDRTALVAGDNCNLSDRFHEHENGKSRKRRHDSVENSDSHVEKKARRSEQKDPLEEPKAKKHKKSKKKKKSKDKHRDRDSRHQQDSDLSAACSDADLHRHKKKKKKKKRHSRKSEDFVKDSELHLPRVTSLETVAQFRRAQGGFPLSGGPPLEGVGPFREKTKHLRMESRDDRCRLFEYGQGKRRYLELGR
Method in brief: (§1)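 HEK293T lysate in Tris/CHAPS/IGEPAL buffer with protease inhibitors (495 µg per sample) was given fragment at 200 µM or vehicle for 3 h, in triplicate. It then received Biotin-Ahx-Ub-VS at 0.5 µM final for 1 h. Labelled DUBs were NeutrAvidin-enriched, digested with LysC and trypsin, and run by diaPASEF LC-MS/MS. Values are average log2 fragment/vehicle ratios by unpaired t-test on global-median-normalised Spectronaut quantities of proteins with ≥2 unique peptides.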

USP46 = USP46 (UniProt P62068)
Method in brief: as §1

USP47 = biological target: T2, USP47 (UniProt Q96K76)
T2 sequence (whole entry): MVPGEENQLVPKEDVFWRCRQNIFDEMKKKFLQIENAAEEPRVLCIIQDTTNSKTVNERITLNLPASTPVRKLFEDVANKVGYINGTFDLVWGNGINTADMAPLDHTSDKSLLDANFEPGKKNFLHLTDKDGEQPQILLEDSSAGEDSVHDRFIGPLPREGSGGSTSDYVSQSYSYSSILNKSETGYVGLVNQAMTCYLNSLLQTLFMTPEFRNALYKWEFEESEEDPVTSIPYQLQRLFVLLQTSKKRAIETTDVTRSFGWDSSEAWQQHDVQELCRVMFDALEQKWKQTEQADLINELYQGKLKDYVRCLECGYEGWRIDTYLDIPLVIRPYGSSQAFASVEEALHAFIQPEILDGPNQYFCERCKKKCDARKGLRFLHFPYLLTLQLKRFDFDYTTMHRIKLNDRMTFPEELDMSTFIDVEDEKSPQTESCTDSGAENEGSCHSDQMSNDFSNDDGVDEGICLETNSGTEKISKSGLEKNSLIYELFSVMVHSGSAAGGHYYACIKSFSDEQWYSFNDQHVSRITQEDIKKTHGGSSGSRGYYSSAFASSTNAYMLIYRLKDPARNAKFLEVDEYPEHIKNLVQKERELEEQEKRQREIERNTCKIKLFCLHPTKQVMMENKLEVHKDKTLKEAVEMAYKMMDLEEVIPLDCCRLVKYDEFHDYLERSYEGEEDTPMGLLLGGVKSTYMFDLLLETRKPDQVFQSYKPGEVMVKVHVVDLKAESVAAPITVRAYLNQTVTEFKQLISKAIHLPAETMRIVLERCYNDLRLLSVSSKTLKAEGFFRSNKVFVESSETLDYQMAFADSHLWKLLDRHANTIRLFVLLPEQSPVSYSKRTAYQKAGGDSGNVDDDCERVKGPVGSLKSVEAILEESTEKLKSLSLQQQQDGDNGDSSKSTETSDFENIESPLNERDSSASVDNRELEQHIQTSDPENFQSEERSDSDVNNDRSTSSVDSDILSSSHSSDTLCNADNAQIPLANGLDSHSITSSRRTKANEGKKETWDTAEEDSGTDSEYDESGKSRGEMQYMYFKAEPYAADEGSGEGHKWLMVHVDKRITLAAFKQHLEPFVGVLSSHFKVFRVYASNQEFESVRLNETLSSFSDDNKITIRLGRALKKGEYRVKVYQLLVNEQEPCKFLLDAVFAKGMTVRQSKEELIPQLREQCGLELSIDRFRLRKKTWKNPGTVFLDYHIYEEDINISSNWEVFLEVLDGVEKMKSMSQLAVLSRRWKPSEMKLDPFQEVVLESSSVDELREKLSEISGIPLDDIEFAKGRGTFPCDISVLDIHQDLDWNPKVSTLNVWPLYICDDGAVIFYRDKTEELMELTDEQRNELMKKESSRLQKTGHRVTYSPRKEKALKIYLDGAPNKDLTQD
Method in brief: as §1

USP48 = biological target: T3, USP48 (UniProt Q86UV5)
T3 sequence (whole entry): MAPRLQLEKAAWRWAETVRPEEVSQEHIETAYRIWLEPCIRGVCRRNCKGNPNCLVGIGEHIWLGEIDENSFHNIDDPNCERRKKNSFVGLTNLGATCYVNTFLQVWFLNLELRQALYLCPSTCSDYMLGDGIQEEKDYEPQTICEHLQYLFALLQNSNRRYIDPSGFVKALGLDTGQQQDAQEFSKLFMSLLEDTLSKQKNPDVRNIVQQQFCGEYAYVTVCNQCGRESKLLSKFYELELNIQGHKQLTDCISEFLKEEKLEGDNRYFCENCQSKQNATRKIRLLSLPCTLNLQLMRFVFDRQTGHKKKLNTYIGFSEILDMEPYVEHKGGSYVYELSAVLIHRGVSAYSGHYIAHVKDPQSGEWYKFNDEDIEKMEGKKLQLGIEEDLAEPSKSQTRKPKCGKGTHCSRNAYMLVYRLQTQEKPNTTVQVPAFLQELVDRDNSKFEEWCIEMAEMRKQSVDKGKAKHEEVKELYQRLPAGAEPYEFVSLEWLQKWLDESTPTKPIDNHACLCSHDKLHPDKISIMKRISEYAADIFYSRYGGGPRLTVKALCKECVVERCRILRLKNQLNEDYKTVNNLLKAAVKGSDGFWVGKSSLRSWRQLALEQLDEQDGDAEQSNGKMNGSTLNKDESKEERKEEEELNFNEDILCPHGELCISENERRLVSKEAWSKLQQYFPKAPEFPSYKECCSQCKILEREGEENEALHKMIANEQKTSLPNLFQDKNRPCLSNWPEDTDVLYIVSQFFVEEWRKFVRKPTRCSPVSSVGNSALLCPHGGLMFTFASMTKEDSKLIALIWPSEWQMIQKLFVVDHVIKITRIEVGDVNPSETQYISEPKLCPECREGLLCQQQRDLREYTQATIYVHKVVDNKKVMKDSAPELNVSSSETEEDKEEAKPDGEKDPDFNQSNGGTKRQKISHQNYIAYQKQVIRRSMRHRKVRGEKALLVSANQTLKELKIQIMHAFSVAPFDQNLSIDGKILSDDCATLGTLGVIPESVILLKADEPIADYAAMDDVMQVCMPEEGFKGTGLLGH
Method in brief: as §1

USP5 = biological target: T4, USP5 (UniProt P45974)
T4 sequence (whole entry): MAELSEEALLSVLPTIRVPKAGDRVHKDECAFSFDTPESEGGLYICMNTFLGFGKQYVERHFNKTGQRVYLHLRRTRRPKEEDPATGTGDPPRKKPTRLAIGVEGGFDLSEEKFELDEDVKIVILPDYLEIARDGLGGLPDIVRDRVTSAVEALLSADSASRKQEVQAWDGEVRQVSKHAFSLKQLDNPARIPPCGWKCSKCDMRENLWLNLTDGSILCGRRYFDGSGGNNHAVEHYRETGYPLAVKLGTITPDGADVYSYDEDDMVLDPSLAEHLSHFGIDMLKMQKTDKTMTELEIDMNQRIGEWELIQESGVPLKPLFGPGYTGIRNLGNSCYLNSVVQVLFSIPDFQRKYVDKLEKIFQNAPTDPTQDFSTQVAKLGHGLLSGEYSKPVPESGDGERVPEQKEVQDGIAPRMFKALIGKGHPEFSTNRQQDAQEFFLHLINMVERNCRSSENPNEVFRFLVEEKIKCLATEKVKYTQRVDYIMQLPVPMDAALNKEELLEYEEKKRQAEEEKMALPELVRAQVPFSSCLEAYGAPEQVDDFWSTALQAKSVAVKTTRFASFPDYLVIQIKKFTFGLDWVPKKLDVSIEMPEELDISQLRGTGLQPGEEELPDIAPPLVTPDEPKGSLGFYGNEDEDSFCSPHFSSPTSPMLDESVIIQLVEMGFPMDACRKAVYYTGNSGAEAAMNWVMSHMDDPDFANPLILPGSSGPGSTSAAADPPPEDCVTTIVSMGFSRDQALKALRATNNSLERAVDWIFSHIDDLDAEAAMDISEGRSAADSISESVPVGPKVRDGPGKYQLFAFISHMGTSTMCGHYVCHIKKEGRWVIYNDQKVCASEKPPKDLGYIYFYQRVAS
Method in brief: as §1

USP54 = USP54 (UniProt Q70EL1)
Method in brief: as §1

USP7 = USP7 (UniProt Q93009)
Method in brief: as §1

USP8 = biological target: T5, USP8 (UniProt P40818)
T5 sequence (whole entry): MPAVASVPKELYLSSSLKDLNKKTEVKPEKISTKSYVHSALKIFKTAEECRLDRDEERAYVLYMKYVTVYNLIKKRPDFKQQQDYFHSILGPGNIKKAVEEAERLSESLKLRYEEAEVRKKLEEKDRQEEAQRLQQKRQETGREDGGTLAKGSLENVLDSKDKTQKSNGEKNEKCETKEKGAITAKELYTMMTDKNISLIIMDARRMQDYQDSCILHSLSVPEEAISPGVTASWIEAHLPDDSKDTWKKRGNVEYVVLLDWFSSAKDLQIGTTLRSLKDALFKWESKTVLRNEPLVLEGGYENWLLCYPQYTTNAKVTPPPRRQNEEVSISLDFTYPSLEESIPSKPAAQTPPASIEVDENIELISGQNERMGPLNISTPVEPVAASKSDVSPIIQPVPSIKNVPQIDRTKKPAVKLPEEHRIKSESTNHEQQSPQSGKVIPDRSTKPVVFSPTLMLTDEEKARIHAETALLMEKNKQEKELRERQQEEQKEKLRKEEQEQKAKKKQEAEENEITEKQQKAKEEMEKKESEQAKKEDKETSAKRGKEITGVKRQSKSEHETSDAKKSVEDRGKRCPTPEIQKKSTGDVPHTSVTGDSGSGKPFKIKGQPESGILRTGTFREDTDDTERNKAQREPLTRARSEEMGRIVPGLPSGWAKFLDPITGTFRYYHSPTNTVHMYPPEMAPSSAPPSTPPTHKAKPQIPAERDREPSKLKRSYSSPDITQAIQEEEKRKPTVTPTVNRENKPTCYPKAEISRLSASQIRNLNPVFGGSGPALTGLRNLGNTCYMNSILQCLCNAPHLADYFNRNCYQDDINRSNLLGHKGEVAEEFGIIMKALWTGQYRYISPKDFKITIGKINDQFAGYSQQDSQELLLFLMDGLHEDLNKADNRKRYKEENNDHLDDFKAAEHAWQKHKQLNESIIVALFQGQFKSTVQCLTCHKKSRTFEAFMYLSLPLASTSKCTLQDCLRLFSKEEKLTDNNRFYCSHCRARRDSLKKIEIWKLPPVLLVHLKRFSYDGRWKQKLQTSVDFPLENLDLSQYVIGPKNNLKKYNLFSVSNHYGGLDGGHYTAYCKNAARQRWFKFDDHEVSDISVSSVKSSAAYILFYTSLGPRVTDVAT
Method in brief: as §1

USP9X = USP9X (UniProt Q93008)
Method in brief: as §1

UniProt O00487 = biological target: UniProt O00487
Method in brief: as §1

Measured: log2 ratio of Biotin-Ahx-Ub-VS probe labelling

Sequence of USP7 (Q93009 whole entry, looked up): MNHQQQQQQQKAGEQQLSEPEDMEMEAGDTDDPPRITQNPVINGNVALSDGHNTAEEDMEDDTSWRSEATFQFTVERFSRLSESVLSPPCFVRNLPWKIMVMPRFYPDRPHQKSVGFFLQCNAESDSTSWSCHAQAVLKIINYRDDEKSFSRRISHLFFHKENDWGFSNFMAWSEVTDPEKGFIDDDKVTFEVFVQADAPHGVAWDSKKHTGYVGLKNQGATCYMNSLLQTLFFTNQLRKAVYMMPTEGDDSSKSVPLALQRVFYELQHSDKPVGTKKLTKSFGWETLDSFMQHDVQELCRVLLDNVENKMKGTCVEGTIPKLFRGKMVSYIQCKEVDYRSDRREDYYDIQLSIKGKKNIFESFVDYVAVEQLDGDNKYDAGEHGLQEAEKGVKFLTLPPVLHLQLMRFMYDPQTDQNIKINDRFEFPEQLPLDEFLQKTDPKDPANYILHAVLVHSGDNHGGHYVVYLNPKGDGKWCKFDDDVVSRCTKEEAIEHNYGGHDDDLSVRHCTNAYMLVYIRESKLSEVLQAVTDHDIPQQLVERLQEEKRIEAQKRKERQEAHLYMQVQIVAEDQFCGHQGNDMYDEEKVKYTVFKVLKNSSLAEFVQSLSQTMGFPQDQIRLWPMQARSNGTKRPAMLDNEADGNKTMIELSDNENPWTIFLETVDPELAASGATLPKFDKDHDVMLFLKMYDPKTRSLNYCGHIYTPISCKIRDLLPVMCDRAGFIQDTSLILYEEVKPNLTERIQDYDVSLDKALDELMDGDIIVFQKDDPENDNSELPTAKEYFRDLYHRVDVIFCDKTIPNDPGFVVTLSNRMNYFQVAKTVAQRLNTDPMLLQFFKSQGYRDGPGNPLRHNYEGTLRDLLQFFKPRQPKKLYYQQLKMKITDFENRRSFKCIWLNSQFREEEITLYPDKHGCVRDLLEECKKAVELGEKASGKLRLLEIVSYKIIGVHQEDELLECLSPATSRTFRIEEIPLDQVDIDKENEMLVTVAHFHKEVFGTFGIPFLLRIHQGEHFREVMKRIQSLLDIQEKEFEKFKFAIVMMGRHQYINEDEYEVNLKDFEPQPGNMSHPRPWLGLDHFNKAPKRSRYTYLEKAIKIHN
Sequence of USP54 (Q70EL1 whole entry): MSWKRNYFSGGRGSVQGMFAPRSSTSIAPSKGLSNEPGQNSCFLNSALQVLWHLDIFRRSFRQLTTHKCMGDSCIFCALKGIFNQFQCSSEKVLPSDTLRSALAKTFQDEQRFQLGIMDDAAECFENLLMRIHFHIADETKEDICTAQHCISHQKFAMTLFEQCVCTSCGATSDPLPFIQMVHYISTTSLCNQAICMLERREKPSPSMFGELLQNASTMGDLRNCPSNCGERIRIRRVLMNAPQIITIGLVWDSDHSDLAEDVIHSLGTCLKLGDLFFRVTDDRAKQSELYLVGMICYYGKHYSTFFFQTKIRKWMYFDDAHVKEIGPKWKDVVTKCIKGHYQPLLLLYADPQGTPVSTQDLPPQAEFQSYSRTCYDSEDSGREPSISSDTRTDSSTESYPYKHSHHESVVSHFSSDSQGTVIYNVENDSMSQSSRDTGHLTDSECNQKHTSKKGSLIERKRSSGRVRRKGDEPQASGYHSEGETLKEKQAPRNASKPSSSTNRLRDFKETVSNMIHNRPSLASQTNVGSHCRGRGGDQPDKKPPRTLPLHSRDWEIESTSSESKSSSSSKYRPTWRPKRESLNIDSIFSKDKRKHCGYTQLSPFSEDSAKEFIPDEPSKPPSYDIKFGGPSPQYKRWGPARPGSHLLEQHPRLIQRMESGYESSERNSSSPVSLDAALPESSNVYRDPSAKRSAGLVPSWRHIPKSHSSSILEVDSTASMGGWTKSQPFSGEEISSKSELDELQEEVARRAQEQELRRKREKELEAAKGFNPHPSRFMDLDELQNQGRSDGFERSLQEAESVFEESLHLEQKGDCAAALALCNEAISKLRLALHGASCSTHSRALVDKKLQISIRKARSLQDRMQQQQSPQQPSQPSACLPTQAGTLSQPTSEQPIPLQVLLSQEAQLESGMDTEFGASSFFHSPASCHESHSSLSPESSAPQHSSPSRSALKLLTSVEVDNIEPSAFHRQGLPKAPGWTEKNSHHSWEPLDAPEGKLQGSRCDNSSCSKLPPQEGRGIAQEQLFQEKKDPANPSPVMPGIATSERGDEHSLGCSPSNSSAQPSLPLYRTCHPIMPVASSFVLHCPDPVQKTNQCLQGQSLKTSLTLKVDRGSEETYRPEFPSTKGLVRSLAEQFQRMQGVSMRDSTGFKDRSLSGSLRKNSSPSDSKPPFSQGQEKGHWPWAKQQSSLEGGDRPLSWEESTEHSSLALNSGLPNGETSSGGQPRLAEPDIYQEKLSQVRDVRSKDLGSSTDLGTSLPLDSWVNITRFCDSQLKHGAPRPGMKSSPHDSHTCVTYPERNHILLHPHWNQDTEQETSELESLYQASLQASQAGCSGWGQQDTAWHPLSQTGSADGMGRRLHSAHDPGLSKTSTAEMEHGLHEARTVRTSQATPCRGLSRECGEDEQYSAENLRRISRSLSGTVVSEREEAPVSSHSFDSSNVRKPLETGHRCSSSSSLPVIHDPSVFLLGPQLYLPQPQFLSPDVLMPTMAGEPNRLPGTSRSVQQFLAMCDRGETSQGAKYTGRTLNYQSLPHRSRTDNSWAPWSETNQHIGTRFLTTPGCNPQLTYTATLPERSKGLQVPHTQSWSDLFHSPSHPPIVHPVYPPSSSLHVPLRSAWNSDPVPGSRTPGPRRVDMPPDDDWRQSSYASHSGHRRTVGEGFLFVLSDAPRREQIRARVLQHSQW
Sequence of USP46 (P62068 whole entry): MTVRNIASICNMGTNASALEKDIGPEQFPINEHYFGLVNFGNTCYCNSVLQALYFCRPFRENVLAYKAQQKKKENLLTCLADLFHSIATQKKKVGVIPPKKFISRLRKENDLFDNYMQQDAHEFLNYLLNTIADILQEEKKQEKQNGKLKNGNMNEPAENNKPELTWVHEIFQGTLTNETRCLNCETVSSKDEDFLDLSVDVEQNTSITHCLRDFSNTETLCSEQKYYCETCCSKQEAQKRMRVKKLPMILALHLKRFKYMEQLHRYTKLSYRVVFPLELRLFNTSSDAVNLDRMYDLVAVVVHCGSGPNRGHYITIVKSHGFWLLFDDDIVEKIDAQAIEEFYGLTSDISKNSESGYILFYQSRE
Sequence of UniProt O00487 (O00487 whole entry): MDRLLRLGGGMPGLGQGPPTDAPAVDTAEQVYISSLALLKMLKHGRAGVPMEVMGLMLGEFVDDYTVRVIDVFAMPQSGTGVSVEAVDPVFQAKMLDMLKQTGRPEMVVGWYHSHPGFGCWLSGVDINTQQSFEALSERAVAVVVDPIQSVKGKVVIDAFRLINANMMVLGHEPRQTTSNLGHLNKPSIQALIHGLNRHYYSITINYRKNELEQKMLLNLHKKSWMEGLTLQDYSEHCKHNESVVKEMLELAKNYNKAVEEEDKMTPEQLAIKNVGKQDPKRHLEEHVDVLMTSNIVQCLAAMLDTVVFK

O=C(CCl)N1CC=C(c2c[nH]c3ccccc23)CC1
inactive: USP42 0.0977 | USP47 0.0399 | USP48 -0.728 | USP5 -0.577 | USP54 0.155 | USP8 -0.785 | USP9X -0.82 | UniProt O00487 -0.0429
active: USP46 -1.44 | USP7 -1.53
